We go through 36 molecules from PubChem BioAssay (NCI).

This is part of a sample that, as a whole, favours compounds with a hit. Of some 79,000 tested, about 15% had one in any assay. Values without a mark were called inactive. Active and inactive are the calls of the source. Cut-off read from the data, not from the text of the source: active = growth inhibition above about 70%; inactive = the rest.

The nature of experiment [1]: NCI Yeast Anticancer Drug Screen. Data for the rad50 strain (AID 155).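 Note: 0% = growth of vehicle-only cultures of the same strain.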 The settings on record: S. cerevisiae rad50 strain growth inhibition; at 50.0 µM; stronger effect = higher value. In short, it runs like this:
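Compounds were tested on a yeast strain with an engineered DNA damage repair alteration; the reported value is growth inhibition normalised to vehicle treatment.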

Experiment [2] can be described thus: NCI Yeast Anticancer Drug Screen. Data for the mec2-1 strain (AID 157). Conditions: S. cerevisiae mec2-1 strain, at 50.0 µM, stronger effect = higher value. In short, it runs like this: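 Cells of the genetically defined mec2-1 yeast strain are incubated with test compound. Inhibition of growth is calculated against vehicle-treated controls.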
Experiment [3] can be described thus: NCI Yeast Anticancer Drug Screen. Data for the sgs1 mgt1 strain (AID 161).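 Note: 0% = growth of cultures given vehicle only.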 The settings on record: S. cerevisiae sgs1 mgt1 strain, at 50.0 µM, stronger effect = higher value. The essentials: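 Mutant yeast exposed to compound; growth scored against vehicle-only wells.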
A short description of experiment [4]: NCI Yeast Anticancer Drug Screen. Data for the cln2 rad14 strain (AID 165).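 Note: 0% = growth equal to vehicle treated cultures.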 Conditions: S. cerevisiae cln2 rad14 strain, at 50.0 µM, stronger effect = higher value. In short, it runs like this:
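The screen exposed genetically defined yeast (cln2 rad14) to test compounds and scored growth inhibition relative to vehicle-treated controls.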

Experiment [5] in a line: NCI Yeast Anticancer Drug Screen. Data for the bub3 strain (AID 167). The settings on record: S. cerevisiae bub3 mutant strain, at 50.0 µM, stronger effect = higher value. In short, it runs like this:
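Growth of a checkpoint-deficient yeast mutant is measured after compound exposure. Values represent inhibition relative to vehicle.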

Experiment [6] is described as follows: NCI Yeast Anticancer Drug Screen. Data for the mlh1 rad18 strain (AID 175). Conditions: S. cerevisiae mlh1 rad18 strain growth inhibition; at 50.0 µM; stronger effect = higher value. In short, it runs like this:
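Compound-treated yeast growth, normalised to vehicle controls. Strain bears defined DNA repair mutations.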

Turning to `CC(O)COc1ccc(OCc2ccccc2)cc1` (stereo unspecified), the growth inhibition was 26.6% in experiment [1]; 34.6% in experiment [2]; 49.9% in experiment [3]; 10.2% in experiment [4]; 46.5% in experiment [5]; 33.9% in experiment [6].
With `COC(=O)c1ccc(/C=C/c2cc(O)ccc2O)cc1`, the growth inhibition in experiment [1] was 16.5%; in experiment [2] it was 25.8%; in experiment [3], 56.6%; in experiment [4], 44.5%; in experiment [5], 52.5%; in experiment [6], 75% (active).
Turning to `O=C(O)c1cc(C(=O)Nc2cccc3ccccc23)c(C(=O)O)cc1C(=O)Nc1cccc2ccccc12`, the growth inhibition is 14.6% in experiment [1]; 24.1% in experiment [2]; 17.6% in experiment [3]; -5.4% in experiment [4]; 6.4% in experiment [5]; 22.8% in experiment [6].
Take `Cc1ccccc1NC(=O)NNc1ccccc1`: the growth inhibition in experiment [1] is 17%; in experiment [2], -0.65%; in experiment [3], 7.35%; in experiment [4], 10.7%; in experiment [5], -2.9%; in experiment [6], 3.85%.
In the case of `O=C(O)c1ccc(CS(=O)(=O)c2ccccc2C(=O)O)cc1`, the growth inhibition in experiment [1] was 9%; in experiment [2], -0.6%; in experiment [3], 2.05%; in experiment [4], 15.8%; in experiment [5], 5.6%; in experiment [6], 20.2%.
Regarding `CC(=O)NC1=NCC(CSc2nc3ccccc3s2)S1` (stereo unspecified), the growth inhibition in experiment [1] was -8.45%; in experiment [2], -14.3%; in experiment [3], 5.65%; in experiment [4] it was -26.2%; in experiment [5], 9.7%; in experiment [6] it was 4.3%.
Regarding `O=C(OCCO)c1ccc(O)c(O)c1`, the growth inhibition in experiment [1] was 14.6%; in experiment [2], -4.65%; in experiment [3], 3.1%; in experiment [4] it was -25.8%; in experiment [5], -6.1%; in experiment [6], 7.55%.
Turning to `CCOC(=O)/C(C)=C/CC1=C(O)c2ccccc2C(=O)C1=O`, the growth inhibition in experiment [1] is 7.3%; in experiment [2], 23.7%; in experiment [3], 14.1%; in experiment [4], 16.2%; in experiment [5] it was 1.95%; in experiment [6], 16.8%.
As to `COc1ccc(/C=N/NC(=O)NNC(=O)c2cc([N+](=O)[O-])cc([N+](=O)[O-])c2)cc1OC`, the growth inhibition is 33.2% in experiment [1]; 13.3% in experiment [2]; 36.7% in experiment [3]; 15.4% in experiment [4]; 3.6% in experiment [5]; 32.4% in experiment [6].
As for `O=[N+]([O-])c1ccccc1S(=O)(=O)c1cc(Cl)cc2c1NCCC2`, the growth inhibition in experiment [1] is 16.8%; in experiment [2] it was 0.15%; in experiment [3] it was 26.8%; in experiment [4], 9.15%; in experiment [5], 38.8%; in experiment [6], 30.9%.
In the case of `CNc1ccccc1C(=O)N/N=C/c1c(O)ccc2ccccc12`, the growth inhibition in experiment [1] is -3.15%; in experiment [2], 18.3%; in experiment [3] it was 19%; in experiment [4], -10.3%; in experiment [5], 36.1%; in experiment [6] it was 2.45%.
Regarding `O=C1/C(=C/c2ccc(O)c(CN3CCCCC3)c2)CCC/C1=C\c1ccc(O)c(CN2CCCCC2)c1`, the growth inhibition is -0.8% in experiment [1]; 23.9% in experiment [2]; 1.75% in experiment [3]; -8% in experiment [4]; -1.9% in experiment [5]; 19.4% in experiment [6].
Consider `O=C(Cl)CN1C(=O)c2ccccc2C1=O`, for which the growth inhibition in experiment [1] was -12.1%; in experiment [2], -24%; in experiment [3] it was -14.5%; in experiment [4] it was -14.3%; in experiment [5], -12.3%; in experiment [6], -0.25%.
Regarding `CS(C)=O.[Cl-].[Cl-].[NH-]CC(O)C[N-]CC(O)CN.[Pt+4]` (stereo unspecified), the growth inhibition is -9.2% in experiment [1]; -19.7% in experiment [2]; -20.4% in experiment [3]; -9.65% in experiment [4]; -3.5% in experiment [5]; 9.55% in experiment [6].
For the molecule `Cn1c(Nc2ccccc2)c([N+](=O)[O-])c(=O)n(C)c1=O`, the growth inhibition in experiment [1] is -11.8%; in experiment [2] it was -7.35%; in experiment [3], -5%; in experiment [4] it was -18.2%; in experiment [5] it was -2.15%; in experiment [6], -27.6%.
On to `CC(C)c1ccccc1OC(=O)c1cccc(Br)c1`, for which the growth inhibition in experiment [1] is -19%; in experiment [2], -1.95%; in experiment [3], 0.35%; in experiment [4] it was -23.1%; in experiment [5], 13.9%; in experiment [6] it was 1.5%.
Regarding `O=C(Nc1cc(Cl)c(I)cc1Cl)C(F)(F)F`, the growth inhibition in experiment [1] is 55.4%; in experiment [2], 10.8%; in experiment [3], 29.7%; in experiment [4], -8.35%; in experiment [5], 7.05%; in experiment [6], 18.8%.
For `O=C1CSC(c2c(F)cccc2Cl)N1c1nncs1` (stereo unspecified), the growth inhibition in experiment [1] is 9.4%; in experiment [2], -2%; in experiment [3], 31.4%; in experiment [4] it was 13%; in experiment [5] it was 29.6%; in experiment [6] it was 10%.
Consider `O=C1CCC(c2ccccc2)C(O)(C(=O)O)C1` (stereo unspecified), for which the growth inhibition in experiment [1] was 6.45%; in experiment [2] it was -8.1%; in experiment [3] it was -13.9%; in experiment [4] it was -5.1%; in experiment [5], -14.3%; in experiment [6], -24.9%.
As for `N#CC(C(=O)/C(=N\Nc1nc(=S)[nH]n1N)C(C#N)c1ccc(Cl)cc1)c1ccc(Cl)cc1` (stereo unspecified), the growth inhibition is -13.3% in experiment [1]; -10% in experiment [2]; -28.6% in experiment [3]; 4.45% in experiment [4]; -4.4% in experiment [5]; -4.95% in experiment [6].
On to `O=C(NNc1ccccc1)c1ccc(Cl)cc1Cl`, for which the growth inhibition is 3.5% in experiment [1]; -9.4% in experiment [2]; 50% in experiment [3]; -0.05% in experiment [4]; 50.4% in experiment [5]; 34.9% in experiment [6].
Take `Cc1cc(Br)ncc1[N+](=O)[O-]`: the growth inhibition is -12.8% in experiment [1]; 3.3% in experiment [2]; -1.25% in experiment [3]; -6% in experiment [4]; -3.7% in experiment [5]; -7.6% in experiment [6].
As to `CCCCOC(=O)CCCCCCCCC(=O)OCCCC`, the growth inhibition in experiment [1] was 23.6%; in experiment [2] it was -9%; in experiment [3], 2.05%; in experiment [4], -14.1%; in experiment [5] it was 0.2%; in experiment [6], 28.4%.
With `CCCCCCCCCCCc1cc(=O)n(-c2cc(Cl)ccc2Cl)n1C`, the growth inhibition in experiment [1] is 99.1% (active); in experiment [2] it was 99.3% (active); in experiment [3], 99.5% (active); in experiment [4] it was 98.7% (active); in experiment [5] it was 99% (active); in experiment [6], 99.2% (active).
Turning to `Cc1cccc(C(=O)C(O)c2cccc(C)n2)n1` (stereo unspecified), the growth inhibition is 7.75% in experiment [1]; -18.4% in experiment [2]; -1.55% in experiment [3]; 8.2% in experiment [4]; -20.3% in experiment [5]; 4.4% in experiment [6].
As for `CCSC(C(OC(C)=O)C(OC(C)=O)C(COC(C)=O)OC(C)=O)n1cnc2c(=S)nc[nH]c21` (stereo unspecified), the growth inhibition in experiment [1] was 6.75%; in experiment [2] it was -0.45%; in experiment [3], 9.35%; in experiment [4], 18.8%; in experiment [5], -1.55%; in experiment [6] it was 1.7%.
For the molecule `COc1ccc(/C=C\c2cc(OC)c(OC)c(OC)c2)cc1OCC(=O)O`, the growth inhibition is -5.95% in experiment [1]; -1.75% in experiment [2]; 13% in experiment [3]; 8.65% in experiment [4]; -10.4% in experiment [5]; -52.5% in experiment [6].
Turning to `C[N+]1(C)CCC(O)C(c2ccccc2)C1` (stereo unspecified), the growth inhibition in experiment [1] is -8.9%; in experiment [2], -0.45%; in experiment [3] it was -3.5%; in experiment [4], -22.5%; in experiment [5] it was -8.1%; in experiment [6], -0.7%.
Consider `CN(C)c1ccc(/C=N/NC(=O)c2cnc3ccccc3c2)cc1`, for which the growth inhibition was -7.05% in experiment [1]; -4.95% in experiment [2]; -11.3% in experiment [3]; -0.4% in experiment [4]; 8.1% in experiment [5]; 17.4% in experiment [6].
For `O=C(Oc1cccc2ccccc12)c1cccnc1`, the growth inhibition in experiment [1] was -1.45%; in experiment [2], -2%; in experiment [3], 6.4%; in experiment [4], -38%; in experiment [5], 19.7%; in experiment [6], 31.3%.
Turning to `CCOC(=O)c1ccc2c(c1)C(C)(SC)C(=O)N2` (stereo unspecified), the growth inhibition in experiment [1] is -12.7%; in experiment [2] it was 0.7%; in experiment [3] it was -2.85%; in experiment [4], 4.65%; in experiment [5] it was -6.55%; in experiment [6], -1.35%.
`Cc1cc(Cl)c(Cl)cc1NC(=O)c1ccccc1Cl`: the growth inhibition is 1.55% in experiment [1]; -11.3% in experiment [2]; 4% in experiment [3]; -9.25% in experiment [4]; 8.9% in experiment [5]; -5.25% in experiment [6].
In the case of `COc1ccc(C(=O)NNC(=O)c2ccc3ccccc3c2)cc1`, the growth inhibition is 10.8% in experiment [1]; 1.25% in experiment [2]; 9.8% in experiment [3]; 9.95% in experiment [4]; 5.5% in experiment [5]; -7.3% in experiment [6].
In the case of `C/C(CC(=O)Nc1ccc(Cl)cc1)=N\NC(=O)C[n+]1ccccc1`, the growth inhibition in experiment [1] was 1.35%; in experiment [2], -17.6%; in experiment [3], 11.2%; in experiment [4], 16.6%; in experiment [5], -12.5%; in experiment [6] it was -8.6%.
Regarding `CC(=O)Nc1nc2nccn2c(=O)[nH]1`, the growth inhibition in experiment [1] is -5.7%; in experiment [2], -3.1%; in experiment [3], -6.5%; in experiment [4], -28.3%; in experiment [5], -2.4%; in experiment [6], 2%.
As for `CC(=O)Nc1ccc(/C=N/NC(=O)/C=C/c2ccccc2)cc1`, the growth inhibition in experiment [1] was -7.15%; in experiment [2], 3.25%; in experiment [3], 6.25%; in experiment [4] it was -5%; in experiment [5], -1%; in experiment [6] it was 2.15%.
